Test [1] is described as follows: Quantitative High-Throughput drug screen in 47 multiple myeloma cell lines against the NCATS MIPE library collection: KMS20_JCRB cell viability assay (AID 1918973). Note: nearly all actives have a fitted effect of over 45% in size. In short, it runs like this: (§1)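 Viability readout: CellTiter-Glo luminescence following 5 min room-temperature incubation with reagent. Prior exposure: 48 h, 37C, humidified 5% CO2, 500 cells per well.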

Test [2] is described as follows: Quantitative High-Throughput drug screen in 47 multiple myeloma cell lines against the NCATS MIPE library collection: KMS26_JCRB cell viability assay (AID 1918975). Note: nearly all actives have a fitted effect of over 45% in size. The method, boiled down:
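Myeloma cells (500 per well) were exposed to MIPE 4.0 compounds by pin transfer and incubated 48 hours at 37C, 5% CO2. Viability was read as ATP by CellTiter-Glo luminescence, normalised to DMSO (100%) and media-only (0%) wells.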

Test [3] can be described thus: Quantitative High-Throughput drug screen in 47 multiple myeloma cell lines against the NCATS MIPE library collection: MMM1_PLB cell viability assay (AID 1918976). Note: nearly all actives have a fitted effect of over 35% in size. In short, it runs like this:
(§2)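 Inhibition of viability over 48 h was scored by ATP content (CellTiter-Glo) in 500-cell wells. Zero and full viability were defined by media-only and DMSO-only wells.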

Test [4] in a line: Quantitative High-Throughput drug screen in 47 multiple myeloma cell lines against the NCATS MIPE library collection: MOLP8_DSMZ cell viability assay (AID 1918977). Note: nearly all actives have a fitted effect of over 45% in size. In short, it runs like this:
as §2

A short description of test [5]: Quantitative High-Throughput drug screen in 47 multiple myeloma cell lines against the NCATS MIPE library collection: NCIH929_DSMZ cell viability assay (AID 1918978). Note: nearly all actives have a fitted effect of over 35% in size. The method, boiled down:
as §2

The nature of test [6]: Quantitative High-Throughput drug screen in 47 multiple myeloma cell lines against the NCATS MIPE library collection: OCIMY1_PLB cell viability assay (AID 1918979). Note: nearly all actives have a fitted effect of over 35% in size. In short, it runs like this:
as §2

Test [7] in a line: Quantitative High-Throughput drug screen in 47 multiple myeloma cell lines against the NCATS MIPE library collection: MM1S_ATCC cell viability assay (AID 1918980). Note: nearly all actives have a fitted effect of over 45% in size. The method, boiled down:
as §2

The nature of test [8]: Quantitative High-Throughput drug screen in 47 multiple myeloma cell lines against the NCATS MIPE library collection: MM1R_ATCC cell viability assay (AID 1918981). Note: nearly all actives have a fitted effect of over 35% in size. The method, boiled down: as §2
A short description of test [9]: Quantitative High-Throughput drug screen in 47 multiple myeloma cell lines against the NCATS MIPE library collection: KMS28PE_JCRB cell viability assay (AID 1918983). Note: nearly all actives have a fitted effect of over 35% in size. The method, boiled down: as §2
Test [10] is described as follows: Quantitative High-Throughput drug screen in 47 multiple myeloma cell lines against the NCATS MIPE library collection: KMS34_JCRB cell viability assay (AID 1918985). Note: nearly all actives have a fitted effect of over 40% in size. In short, it runs like this:
as §2

Test [11] in a line: Quantitative High-Throughput drug screen in 47 multiple myeloma cell lines against the NCATS MIPE library collection: OCIMY7_PLB cell viability assay (AID 1918987). Note: nearly all actives have a fitted effect of over 65% in size. Conditions: OCI-MY7 myeloma viability, CellTiter-Glo ATP, 48 h; viability (% of DMSO): at 45.8 µM (top of the series). In short, it runs like this: as §2
A short description of test [12]: Quantitative High-Throughput drug screen in 47 multiple myeloma cell lines against the NCATS MIPE library collection: OCIMY5_PLB cell viability assay (AID 1918988). Note: nearly all actives have a fitted effect of over 65% in size. In short, it runs like this: as §2
The nature of test [13]: Quantitative High-Throughput drug screen in 47 multiple myeloma cell lines against the NCATS MIPE library collection: OPM1_PLB cell viability assay (AID 1918989). Note: nearly all actives have a fitted effect of over 40% in size. The method, boiled down:
as §2

Test [14] in a line: Quantitative High-Throughput drug screen in 47 multiple myeloma cell lines against the NCATS MIPE library collection: SKMM1_PLB cell viability assay (AID 1919863). Note: nearly all actives have a fitted effect of over 35% in size. Conditions: SKMM1 myeloma viability, CellTiter-Glo ATP, 48 h; viability: active compounds read low. The method, boiled down: as §2
Test [15] in a line: Quantitative High-Throughput drug screen in 47 multiple myeloma cell lines against the NCATS MIPE library collection: U266_ATCC cell viability assay (AID 1919864). Note: nearly all actives have a fitted effect of over 35% in size. The method, boiled down:
as §2

A short description of test [16]: Quantitative High-Throughput drug screen in 47 multiple myeloma cell lines against the NCATS MIPE library collection: XG6_PLB cell viability assay (AID 1919865). Note: nearly all actives have a fitted effect of over 40% in size. In short, it runs like this:
as §2

Test [17] can be described thus: Quantitative High-Throughput drug screen in 47 multiple myeloma cell lines against the NCATS MIPE library collection: XG1_PLB cell viability assay (AID 1919866). Note: nearly all actives have a fitted effect of over 35% in size. In short, it runs like this: as §2
A short description of test [18]: Quantitative High-Throughput drug screen in 47 multiple myeloma cell lines against the NCATS MIPE library collection: LP1_DSMZ cell viability assay (AID 1918982). Note: nearly all actives have a fitted effect of over 35% in size. In short, it runs like this:
as §2

Test [19] is described as follows: Quantitative High-Throughput drug screen in 47 multiple myeloma cell lines against the NCATS MIPE library collection: KMS21BM_JCRB cell viability assay (AID 1918974). To be noted: ATP luminescence, 48 h; viability: at 45.8 µM (top of the series). The method, boiled down: as §1
Test [20] is described as follows: Quantitative High-Throughput drug screen in 47 multiple myeloma cell lines against the NCATS MIPE library collection: L363_DSMZ cell viability assay (AID 1918984). Note: nearly all actives have a fitted effect of over 40% in size. To be noted: L363 myeloma viability, CellTiter-Glo ATP luminescence, 48 h; viability (% of control): at 45.8 µM (top of the series). The method, boiled down:
as §2
(ATP-based viability assays read luminescence as a measure of living cells.)

Molecules are shown by their SMILES. Results filed as inconclusive are left out. Values without a mark were called inactive. Activity calls are given as the source filed them. Calls come from the whole dose curve; as a rule, active = well fitted curve in the direction sought with a large enough effect; inconclusive = small, poorly fitted or top-dose-only effect, or another doubt; inactive = no such curve, though single readings can be large; an effect the other way counts as inactive or inconclusive.
Potency is the fitted concentration of half-maximal effect.

`CC1(C)CC(=O)c2c(C(F)(F)F)nn(-c3ccc(C(N)=O)c(NC4CCC(O)CC4)c3)c2C1` (configuration not stated): the Potency in test [1] was 93.5 nM (active); in test [2] it was 46.9 nM (active); in test [3], 372 nM (active); in test [4], 41.8 nM (active); in test [5], 105 nM (active); in test [6], 235 nM (active). Besides, the Potency in test [7] is 148 nM (active); in test [8], 118 nM (active); in test [9] it was 118 nM (active); in test [10], 105 nM (active); in test [11], 66.2 nM (active); in test [12], 118 nM (active). Moreover, the Potency in [13] is 105 nM (active); in test [14] it was 187 nM (active); in test [15], 93.5 nM (active).

Regarding `COc1c(C)cnc(Cn2cnc3c(Cl)nc(N)nc32)c1C`, the Potency in test [1] was 209 nM (active); in test [2], 209 nM (active); in test [3], 935 nM (active); in test [4] it was 93.5 nM (active); in test [5], 187 nM (active); in test [7], 332 nM (active). Besides, the Potency is 235 nM (active) in [8]; 235 nM (active) in test [9]; 105 nM (active) in test [10]; 93.5 nM (active) in [12]; 148 nM (active) in test [13]; 166 nM (active) in [15]. Further, the values for the Potency in [16] and in test [17] were 264 nM (active) and 118 nM (active), respectively.

As to `CNC1CCC(N(Cc2cccc(-c3ccncc3)c2)C(=O)c2sc3ccccc3c2Cl)CC1` (configuration not stated), the Potency was 5260 nM (active) in test [1]; 20900 nM (active) in [2]; 20900 nM (active) in test [3]; 16600 nM (active) in [4]; 23500 nM (active) in test [6]; 18700 nM (active) in test [8]. Besides, the Potency is 26400 nM (active) in test [18]; 23500 nM (active) in test [9]; 10500 nM (active) in [11]; 18700 nM (active) in test [12]; 8330 nM (active) in [13]; 18700 nM (active) in [14]. In addition, the Potency is 8330 nM (active) in test [16] and 9350 nM (active) in [17].

Turning to `CN1C(=O)C(Cc2c[nH]c3ccccc23)NC1=S` (configuration not stated), the Potency result in test [1], in test [2], in test [4], in [5], in test [6] and in test [7] was “inactive” throughout. Moreover, the Potency entry in [8], in [18], in test [9], in test [10], in [13] and in [16] was “inactive” throughout. Moreover, in test [17], the Potency entry was “inactive”. Besides, the Potency was 11800 nM (active) in test [3], 418 nM (active) in [14] and 5900 nM (active) in test [15].

With `CN(C)CCN(C)C(=O)c1ccc(NC(=O)Nc2ccc(-c3nc(N4CCOCC4)c4ccn(CC(F)(F)F)c4n3)cc2)cc1`, the Potency in [1] is 41.8 nM (active); in [2] it was 52.6 nM (active); in [3] it was 29.6 nM (active); in [4], 6.6 nM (active); in test [5] it was 8.3 nM (active); in [6], 7430 nM (active). Also, the Potency in test [7] was 52.6 nM (active); in test [8] it was 105 nM (active); in [9] it was 46.9 nM (active); in [10], 372 nM (active); in test [11] it was 3320 nM (active); in test [12], 418 nM (active). In addition, the Potency in test [13] was 9.3 nM (active); in [14], 209 nM (active).

Take `COc1cccc(OC)c1-c1cc(C(=O)NC2(C(=O)O)C3CC4CC(C3)CC2C4)nn1-c1ccnc2cc(Cl)ccc12` (configuration not stated): the Potency result in test [1], in test [2], in test [4], in [5], in [8] and in test [18] was “inactive” each time. The Potency result in test [9], in test [12], in test [13] and in test [16] was “inactive” throughout. Also, the values for the Potency in test [3] and in test [7] were 14800 nM (active) and 16600 nM (active), respectively.

As for `COC(=O)Nc1ccc(-c2nc(N3CCOCC3)c3cnn(C4CCN(C(=O)OC)CC4)c3n2)cc1`, the Potency in test [1] is 14.8 nM (active); in [19], 52.6 nM (active); in test [2], 1660 nM (active); in test [3] it was 418 nM (active); in test [4] it was 1480 nM (active); in test [5], 37.2 nM (active). Further, the Potency in test [6] is 5260 nM (active); in [7], 6.6 nM (active); in test [8] it was 743 nM (active); in test [18], 235 nM (active); in [9], 1180 nM (active); in [20], 93.5 nM (active). For the same compound, the Potency is 1050 nM (active) in [10]; 23.5 nM (active) in test [11]; 1180 nM (active) in [12]; 372 nM (active) in [13]; 11800 nM (active) in test [14]; 1320 nM (active) in test [15]. The Potency in [17] was 296 nM (active).

`C[C@@H]1O[C@@H](O[C@H]2CC[C@@]3(C)[C@H](CC[C@@H]4[C@H]3C[C@@H](O)[C@]3(C)[C@@H](C5=CC(=O)OC5)CC[C@]43O)C2)C[C@H](O)[C@@H]1O[C@H]1C[C@H](O)[C@H](O[C@H]2C[C@H](O)[C@@H](O)[C@@H](C)O2)[C@H](C)O1` (stereo in doubt): the Potency in test [1] is 270 nM (active); in test [19], 215 nM (active); in [2], 270 nM (active); in test [3] it was 171 nM (active); in test [4] it was 152 nM (active); in [5], 340 nM (active). Besides, the Potency in [6] is 241 nM (active); in [7], 340 nM (active); in test [8], 270 nM (active); in [18], 121 nM (active); in test [9], 152 nM (active); in [20] it was 171 nM (active). Besides, the Potency in test [10] is 340 nM (active); in [11], 152 nM (active); in [12] it was 136 nM (active); in [13], 270 nM (active); in test [14], 303 nM (active); in [16], 152 nM (active). The Potency in test [17] was 60.5 nM (active).

For `CC(C)[C@H](O)C(=O)N[C@@H](C)C(=O)N[C@@H]1C(=O)N(C)CCc2ccccc21`, the Potency entry in test [1], in [2], in test [6], in [8], in test [18] and in test [20] was “inactive” in each case. The Potency entry in test [10], in test [12], in [13] and in [15] was “inactive” throughout. In addition, the Potency is 23500 nM (active) in test [3], 5.3 nM (active) in [4], 16600 nM (active) in test [5] and 26400 nM (active) in test [16].

As for `Cc1ccccc1-n1c(Cn2nc(-c3cccc(O)c3)c3c(N)ncnc32)nc2cccc(C)c2c1=O`, the Potency is 5260 nM (active) in test [1]; 11800 nM (active) in test [2]; 18700 nM (active) in [3]; 5900 nM (active) in test [4]; 1320 nM (active) in test [7]; 9350 nM (active) in test [8]. For the same compound, the Potency was 9350 nM (active) in test [9]; 2350 nM (active) in [20]; 3320 nM (active) in test [10]; 2960 nM (active) in [11]; 10500 nM (active) in test [12]; 2350 nM (active) in test [13]. The values for the Potency in [14], in test [16] and in test [17] were 8330 nM (active), 935 nM (active) and 2090 nM (active), respectively.

For the origin of these results see PubChem BioAssay (NCATS).
